Data as given in PubChem BioAssay AID1159580 (chemical genetic matrix, 2015).
Among all 5,500 compounds or so, about 2,000 (36%) were called active. Another 18% or so got no clear call; they are omitted. Cut-off read from the data, not from the text of the source: active = normalized growth mostly below about 0.91 (no sharp cut-off); inconclusive = no clear call, values can overlap the other calls; inactive = mostly above about 0.92. The list shows a part of the results.

Assay: chemical genetic growth profiling, strain panel (AID 1159580);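 note: tested at 20 µM; growth read once vehicle control cultures reached saturation at 30 °C; 1 = growth at the plate median or of vehicle wells; lower values mean less growth of the strain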
Conditions: growth OD
[1] = S. cerevisiae deletion strains, locus YAL013W, strain DEP1, stronger effect = lower value
[2] = S. cerevisiae deletion strains, locus YBR229C, strain ROT2, stronger effect = lower value
[3] = S. cerevisiae deletion strains, locus YCL061C, strain MRC1, stronger effect = lower value
[4] = S. cerevisiae deletion strains, locus YDL101C, strain DUN1, stronger effect = lower value
[5] = S. cerevisiae deletion strains, locus YDL134C, strain PPH21, stronger effect = lower value
[6] = S. cerevisiae deletion strains, locus YDR150W, strain NUM1, stronger effect = lower value
[7] = S. cerevisiae deletion strains, locus YEL061C, strain CIN8, stronger effect = lower value
[8] = S. cerevisiae deletion strains, locus YGR078C, strain PAC10, stronger effect = lower value
[9] = S. cerevisiae deletion strains, locus YHR030C, strain SLT2, stronger effect = lower value
[10] = S. cerevisiae deletion strains, locus YHR087W, strain rtc3, stronger effect = lower value
[11] = S. cerevisiae deletion strains, locus YJR043C, strain POL32, stronger effect = lower value
[12] = S. cerevisiae deletion strains, locus YJR075W, strain HOC1, stronger effect = lower value
[13] = S. cerevisiae deletion strains, locus YKL190W, strain CNB1, stronger effect = lower value
[14] = S. cerevisiae deletion strains, locus YLR039C, strain RIC1, stronger effect = lower value
[15] = S. cerevisiae deletion strains, locus YLR058C, strain SHM2 (second series), stronger effect = lower value
[16] = S. cerevisiae deletion strains, locus YLR085C, strain ARP6, stronger effect = lower value
[17] = S. cerevisiae deletion strains, locus YLR262C, strain YPT6, stronger effect = lower value
[18] = S. cerevisiae deletion strains, locus YML094W, strain GIM5, stronger effect = lower value
[19] = S. cerevisiae deletion strains, locus YMR219W, strain ESC1, stronger effect = lower value
[20] = S. cerevisiae deletion strains, locus YMR263W, strain SAP30, stronger effect = lower value
[21] = S. cerevisiae deletion strains, locus YMR307W, strain GAS1, stronger effect = lower value
[22] = S. cerevisiae deletion strains, locus YNL128W, strain TEP1, stronger effect = lower value
[23] = S. cerevisiae deletion strains, locus YNL153C, strain GIM3, stronger effect = lower value
[24] = S. cerevisiae deletion strains, locus YNL298W, strain CLA4 (second series), stronger effect = lower value
[25] = S. cerevisiae deletion strains, locus YNL322C, strain KRE1, stronger effect = lower value
[26] = S. cerevisiae deletion strains, locus YNR030W, strain Alg12, stronger effect = lower value
[27] = S. cerevisiae deletion strains, locus YPL055C, strain LGE1, stronger effect = lower value
[28] = S. cerevisiae deletion strains, locus YPL241C, strain CIN2, stronger effect = lower value
[29] = S. cerevisiae deletion strains, locus YPR135W, strain CTF4, stronger effect = lower value
[30] = S. cerevisiae deletion strains, locus YJL187C, strain SWE1, stronger effect = lower value

Measured: normalized growth

O=C(NC1CCCCC1)N1CCN(c2ncccc2C(F)(F)F)CC1
inactive: [1] 1.01 | [2] 0.994 | [3] 0.984 | [4] 0.998 | [5] 0.982 | [6] 0.978 | [7] 0.998 | [8] 1 | [9] 0.994 | [10] 1.01 | [11] 0.979 | [12] 0.99 | [13] 0.989 | [14] 1.01 | [15] 0.987 | [16] 0.996 | [17] 0.993 | [18] 1.01 | [19] 0.991 | [20] 0.988 | [21] 0.851 | [22] 0.986 | [23] 0.988 | [24] 0.986 | [25] 1 | [26] 1 | S. cerevisiae deletion strains, locus YOL006C, strain TOP1, stronger effect = lower value 0.966 | [27] 1.01 | [28] 0.985 | [29] 1.01

COc1ccccc1N1CCN(C(=O)c2cccs2)CC1
inactive: [1] 0.998 | [2] 1.01 | [4] 0.991 | [5] 0.959 | [6] 1.04 | [7] 1.01 | [8] 1 | S. cerevisiae deletion strains, locus YGR229C, strain SMI1, stronger effect = lower value 0.993 | [9] 0.963 | [10] 0.985 | [11] 1.01 | [12] 1.03 | [13] 0.99 | [14] 1.01 | [15] 0.984 | [16] 0.889 | [17] 1.13 | [18] 0.972 | [19] 0.988 | [20] 1.02 | [21] 0.849 | [23] 1.04 | [24] 0.981 | [25] 0.993 | [26] 0.957 | [27] 0.99 | [28] 0.957 | [29] 1.1 | S. cerevisiae strains, strain wild type, stronger effect = lower value 0.993

COc1cc(NC(=S)N2CCN(c3ccccc3OC)CC2)c(OC)cc1Cl
inactive: [1] 1.01 | [2] 0.992 | [3] 0.984 | [4] 1 | [5] 1.01 | [6] 0.92 | [7] 1 | [8] 1.01 | [9] 0.95 | [10] 1.01 | [30] 0.997 | [11] 0.984 | [12] 0.999 | [13] 1.02 | [14] 0.949 | [15] 1.01 | [16] 1.14 | [17] 0.962 | [18] 0.995 | [19] 1 | [20] 0.924 | [22] 1.02 | [23] 0.98 | [24] 1 | [25] 0.997 | [26] 1.01 | [27] 0.9 | [28] 0.895 | [29] 0.966

COc1ccccc1N1CCN(CCN(C(=O)C2CCCCC2)c2ccccn2)CC1
inactive: S. cerevisiae deletion strains, locus YAL040C, strain CLN3, stronger effect = lower value 0.99 | S. cerevisiae deletion strains, locus YCL061C, strain MRC1 (second series), stronger effect = lower value 1.01 | S. cerevisiae deletion strains, locus YDR363W, strain ESC2, stronger effect = lower value 1.01 | S. cerevisiae deletion strains, locus YER002W, strain NOP16, stronger effect = lower value 1.01 | [12] 1.01 | [20] 0.997 | [21] 0.993 | [22] 1.01 | [23] 1.01 | S. cerevisiae deletion strains, locus YNL175C, strain NOP13, stronger effect = lower value 0.999 | S. cerevisiae deletion strains, locus YNL197C, strain WHI3, stronger effect = lower value 1 | S. cerevisiae deletion strains, locus YNL224C, strain SQS1, stronger effect = lower value 1 | S. cerevisiae deletion strains, locus YOR083W, strain WHI5 (second series), stronger effect = lower value 1.05 | [28] 1.01

COc1ccccc1N1CCN(C(=O)C(C)Nc2ccccn2)CC1 (centres undefined)
active: [28] 1.24 [resistant]
inactive: [1] 0.994 | [2] 1 | [4] 0.985 | [6] 0.986 | [7] 1.01 | [8] 0.986 | [9] 0.952 | [10] 1.01 | [30] 0.994 | [11] 1 | [12] 1.02 | [14] 0.997 | [15] 0.996 | [16] 1.04 | [17] 0.996 | [18] 0.984 | [19] 0.999 | [20] 1.04 | [21] 1.09 | [23] 1.02 | [24] 0.997 | [25] 0.999 | [26] 1 | [27] 1.01 | [29] 1

N#Cc1nccnc1N1CCN(C(=O)Nc2cc(Cl)cc(Cl)c2)CC1
inactive: S. cerevisiae deletion strains, locus YAR019C, strain CDC15, stronger effect = lower value 0.963 | S. cerevisiae deletion strains, locus YBL105C, strain PKC1, stronger effect = lower value 0.972 | S. cerevisiae deletion strains, locus YBR135W, strain CKS1, stronger effect = lower value 0.947 | S. cerevisiae deletion strains, locus YBR136W, strain MEC1, stronger effect = lower value 0.972 | S. cerevisiae deletion strains, locus YBR160W, strain CDC28, stronger effect = lower value 0.965 | S. cerevisiae deletion strains, locus YDL017W, strain CDC7, stronger effect = lower value 0.969 | S. cerevisiae deletion strains, locus YDL028C, strain MPS1, stronger effect = lower value 0.965 | [4] 0.975 | S. cerevisiae deletion strains, locus YDL108W, strain KIN28, stronger effect = lower value 0.968 | S. cerevisiae deletion strains, locus YDL132W, strain cdc53, stronger effect = lower value 0.967 | S. cerevisiae deletion strains, locus YDL214C, strain PRR2, stronger effect = lower value 0.955 | S. cerevisiae deletion strains, locus YDR052C, strain DBF4, stronger effect = lower value 0.969 | S. cerevisiae deletion strains, locus YDR054C, strain cdc34, stronger effect = lower value 0.952 | S. cerevisiae deletion strains, locus YDR226W, strain ADK1, stronger effect = lower value 0.965 | S. cerevisiae deletion strains, locus YDR477W, strain SNF1, stronger effect = lower value 0.923 | S. cerevisiae deletion strains, locus YER123W, strain YCK3, stronger effect = lower value 0.946 | S. cerevisiae deletion strains, locus YER133W, strain GLC7, stronger effect = lower value 0.967 | S. cerevisiae deletion strains, locus YFL009W, strain cdc4, stronger effect = lower value 0.951 | S. cerevisiae deletion strains, locus YFL029C, strain CAK1, stronger effect = lower value 0.958 | S. cerevisiae deletion strains, locus YFR003C, strain YPI1, stronger effect = lower value 0.972 | S. cerevisiae deletion strains, locus YFR019W, strain FAB1, stronger effect = lower value 0.947 | S. cerevisiae deletion strains, locus YFR028C, strain CDC14, stronger effect = lower value 0.966 | S. cerevisiae deletion strains, locus YGR040W, strain KSS1, stronger effect = lower value 0.946 | S. cerevisiae deletion strains, locus YGR052W, strain FMP48, stronger effect = lower value 1.05 | S. cerevisiae deletion strains, locus YGR092W, strain DBF2, stronger effect = lower value 0.896 | S. cerevisiae deletion strains, locus YHR079C, strain IRE1, stronger effect = lower value 0.739 | S. cerevisiae deletion strains, locus YHR082C, strain KSP1, stronger effect = lower value 0.964 | S. cerevisiae deletion strains, locus YHR205W, strain SCH9, stronger effect = lower value 0.946 | S. cerevisiae deletion strains, locus YIL147C, strain SLN1, stronger effect = lower value 0.966 | S. cerevisiae deletion strains, locus YJL095W, strain BCK1, stronger effect = lower value 0.824 | S. cerevisiae deletion strains, locus YJL128C, strain PBS2, stronger effect = lower value 0.954 | S. cerevisiae deletion strains, locus YJL157C, strain FAR1, stronger effect = lower value 0.925 | S. cerevisiae deletion strains, locus YJR016C, strain ILV3, stronger effect = lower value 0.952 | S. cerevisiae deletion strains, locus YJR066W, strain TOR1 (second series), stronger effect = lower value 0.934 | S. cerevisiae deletion strains, locus YJR066W, strain TOR1, stronger effect = lower value 0.891 | S. cerevisiae deletion strains, locus YKL048C, strain ELM1, stronger effect = lower value 0.959 | S. cerevisiae deletion strains, locus YKL067W, strain YNK1, stronger effect = lower value 0.959 | S. cerevisiae deletion strains, locus YKL101W, strain HSL1, stronger effect = lower value 0.938 | S. cerevisiae deletion strains, locus YKL193C, strain SDS22, stronger effect = lower value 0.961 | S. cerevisiae deletion strains, locus YKL203C, strain TOR2, stronger effect = lower value 0.985 | S. cerevisiae deletion strains, locus YLR113W, strain HOG1, stronger effect = lower value 0.892 | S. cerevisiae deletion strains, locus YLR133W, strain CKI1, stronger effect = lower value 0.942 | S. cerevisiae deletion strains, locus YLR403W, strain SFP1, stronger effect = lower value 0.949 | S. cerevisiae deletion strains, locus YML070W, strain DAK1, stronger effect = lower value 0.94 | S. cerevisiae deletion strains, locus YMR001C, strain CDC5, stronger effect = lower value 0.968 | S. cerevisiae deletion strains, locus YMR205C, strain PFK2 (second series), stronger effect = lower value 0.947 | S. cerevisiae deletion strains, locus YMR277W, strain FCP1, stronger effect = lower value 0.97 | S. cerevisiae deletion strains, locus YNL006W, strain LST8, stronger effect = lower value 0.961 | S. cerevisiae deletion strains, locus YNL020C, strain ARK1, stronger effect = lower value 0.934 | S. cerevisiae deletion strains, locus YNL161W, strain CBK1, stronger effect = lower value 0.961 | S. cerevisiae deletion strains, locus YNL183C, strain NPR1, stronger effect = lower value 0.952 | S. cerevisiae deletion strains, locus YNL207W, strain RIO2, stronger effect = lower value 0.971 | S. cerevisiae deletion strains, locus YNL222W, strain SSU72, stronger effect = lower value 0.967 | S. cerevisiae deletion strains, locus YNL307C, strain MCK1 (second series), stronger effect = lower value 0.941 | S. cerevisiae deletion strains, locus YOL078W, strain AVO1, stronger effect = lower value 0.961 | S. cerevisiae deletion strains, locus YOL136C, strain PFK27, stronger effect = lower value 0.924 | S. cerevisiae deletion strains, locus YOR061W, strain CKA2, stronger effect = lower value 0.931 | S. cerevisiae deletion strains, locus YOR119C, strain RIO1, stronger effect = lower value 1.02 | S. cerevisiae deletion strains, locus YOR231W, strain MKK1, stronger effect = lower value 0.883 | S. cerevisiae deletion strains, locus YOR329C, strain SCD5, stronger effect = lower value 0.971 | S. cerevisiae deletion strains, locus YPL031C, strain PHO85, stronger effect = lower value 0.9 | S. cerevisiae deletion strains, locus YPL153C, strain RAD53, stronger effect = lower value 0.906 | S. cerevisiae deletion strains, locus YPL204W, strain HRR25, stronger effect = lower value 0.915 | S. cerevisiae deletion strains, locus YPL209C, strain IPL1, stronger effect = lower value 0.974 | S. cerevisiae deletion strains, locus YPL256C, strain CLN2, stronger effect = lower value 0.922 | S. cerevisiae deletion strains, locus YPR025C, strain CCL1, stronger effect = lower value 0.959 | S. cerevisiae deletion strains, locus YPR106W, strain ISR1, stronger effect = lower value 0.986 | S. cerevisiae deletion strains, locus YPR111W, strain DBF20, stronger effect = lower value 0.958 | S. cerevisiae deletion strains, strain NNK1, stronger effect = lower value 0.973 | S. cerevisiae deletion strains, strain TSCII, stronger effect = lower value 0.953
active: [9] 0.714
